From PubChem BioAssay
Sampled rows, rich in hits. Any-hit rate of the full collection: about 2.1%.
aSyn yeast inh – inhibitors of alpha-synuclein toxicity in yeast. AID 652106. Yeast expressing alpha-synuclein, growth rescue, BacTiter-Glo, 24 h. Potency, µM (titrated, usually from 46.1 µM), for the others: top-dose growth rescue (activation), hits mostly activators. 370,000 compounds, 0.14% hits; also: % of control where 0% means no effect; nearly all actives have a fitted effect of over 65% in size
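Screening used galactose-induced yeast with toxic alpha-synuclein levels, exposed to compound for 24 hr at 30 deg C. Cell growth, read with BacTiter-Glo luminescence, gave the measured signal.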
Abeta yeast res – restores growth of yeast expressing A-beta42 peptide | yeast expressing A-beta42, growth rescue, OD600, 48 h; response scale: 0% DMSO, 100% iron-clioquinol control | Potency, µM (series often up to 46.1 µM), actives largely listed as activators | 410,000 compounds, 0.063% hits | AID 1347071; also: nearly all actives have a fitted effect of over 55% in size
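Yeast A-beta toxicity model in growth medium with pinned compounds, 48 h at 30 C; growth read as absorbance at 600 nm. Normalized to FeCl3/clioquinol equimolar mix (positive) and DMSO (negative).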
FUS suppressor – suppressors of FUS proteinopathy in yeast; S. cerevisiae FUS-expressing, growth rescue, OD600, 24 h; 390,000 compounds, 0.24% hits; Potency, µM (top dose mostly 76.6 µM), actives largely listed as activators;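 also: plate controls were DMSO vehicle for no effect and reference control for full effect; nearly all actives have a fitted effect of over 55% in size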
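Yeast expressing FUS under galactose induction, OD 0.005 in 2% galactose medium; compounds in a dilution series, 24 h at 30C. Growth rescue by absorbance at 600 nm; CP55940 positive control, DMSO negative.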
TDP43 rescue – inhibitors of TDP-43 toxicity in yeast. 410,000 compounds, 1.8% hits. Potency, µM (series often up to 46.1 µM), without a hit: at the top dose growth rescue (activation), hits mostly activators. TDP-43 expressing yeast growth rescue, BacTiter-Glo, 24 h; also: % of control where 0% means no effect; nearly all actives have a fitted effect of over 50% in size
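Readout is BacTiter-Glo luminescence of cell growth, so inhibitors register as activators. TDP-43-expressing yeast at OD600=0.02 in galactose medium, after raffinose pregrowth to mid-log, were incubated with compound for 24 hr at 30 deg C.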
Active calls of the source: *. Calls follow the shape of the dose curve; as a rule, active = well fitted curve in the direction sought with a large enough effect; inconclusive = small, poorly fitted or top-dose-only effect, or another doubt; inactive = no such curve, though single readings can be large; an effect the other way counts as inactive or inconclusive. Potency is read from the fitted curve at half-maximal effect.

`COc1ccc(C)cc1NC(=O)COC(=O)c1ccc([N+](=O)[O-])o1` gave aSyn yeast inh 1.6%, Abeta yeast res inactive, FUS suppressor inactive and TDP43 rescue 11.2µM*.
Cc1ccc(C(=O)N2CCN(c3cccc(C)c3C)CC2)o1 was read as aSyn yeast inh 5.2%, Abeta yeast res inactive, FUS suppressor inactive and TDP43 rescue 12.6µM*.
For COc1ccc(S(=O)(=O)N(C)C[C@H]2Oc3ccc(NS(=O)(=O)c4ccc(F)cc4)cc3C(=O)N([C@H](C)CO)C[C@@H]2C)cc1 the results were aSyn yeast inh 2.3%, Abeta yeast res inactive, FUS suppressor 31.6µM* and TDP43 rescue 27.7%.
For O=C(Nc1nnc(SCc2ccc(F)cc2)s1)c1ccccn1 the results were aSyn yeast inh 4.47µM*, Abeta yeast res inactive, FUS suppressor inactive and TDP43 rescue -27.1%.
O=S(=O)(c1cccc2cccnc12)N1CCC(c2cn3ccccc3n2)CC1 was read as FUS suppressor inactive.
`O=C(Nc1nc2ccccc2s1)c1cnccn1` gave aSyn yeast inh -1.8%, Abeta yeast res inactive, FUS suppressor inactive and TDP43 rescue 18.2%.
`COc1ccc2c(c1)-c1nc(NC(=O)c3ccco3)sc1CC2` gave aSyn yeast inh -15.0%, Abeta yeast res inactive and TDP43 rescue inconclusive.
CCOCc1nnc(NC(=O)c2ccc3c(c2)OCO3)s1 was read as aSyn yeast inh -2.5%, Abeta yeast res inactive, FUS suppressor inactive and TDP43 rescue 4.5%.
Screening CCCN1CNc2c(c(=O)[nH]c(=S)n2CCc2cc(Cl)cc(Cl)c2)C1 returned aSyn yeast inh -0.5%.
Screening Cc1nc(CS(=O)(=O)c2ccccc2)cc(Sc2ccc(Cl)cc2)n1 returned aSyn yeast inh 15.4%, Abeta yeast res inactive, FUS suppressor inactive and TDP43 rescue inconclusive.
O=C(Oc1c(Cl)cc(Cl)c2cccnc12)c1cccc([N+](=O)[O-])c1 was read as aSyn yeast inh inconclusive, Abeta yeast res inactive, FUS suppressor inactive and TDP43 rescue 2µM*.
`Cc1cc(Br)cn2c(Cc3ccsc3)c(-c3ccco3)nc12` gave aSyn yeast inh -75.7%, Abeta yeast res inactive, FUS suppressor inactive and TDP43 rescue inconclusive.
`COc1ccc(C(C)(O)c2nc(/C=C/c3ccccc3)cs2)cc1` (centres undefined) gave aSyn yeast inh inconclusive, Abeta yeast res inconclusive, FUS suppressor inactive and TDP43 rescue 35.5µM*.
`N/C(=N\OC(=O)CC1CCCCC1)c1ccc([N+](=O)[O-])cc1` gave aSyn yeast inh -6.2%, Abeta yeast res inactive and TDP43 rescue 17.8µM*.
O=C(COc1ccccc1Cl)Nc1cccc(S(=O)(=O)N2CCCC2)c1 was read as aSyn yeast inh 12.8%, Abeta yeast res inactive, FUS suppressor inactive and TDP43 rescue 17.8µM*.
For COc1ccc(Nc2nnc(SCC3CCCCO3)s2)cc1 (centres undefined) the results were aSyn yeast inh -18.3%, Abeta yeast res inactive, FUS suppressor inactive and TDP43 rescue 11.2µM*.
For Clc1ccc(-c2nc3c4cnn(-c5ccccc5Br)c4ncn3n2)c(Cl)c1 the results were Abeta yeast res inactive, FUS suppressor inactive and TDP43 rescue inconclusive.
For CCC1CCc2sc(C(=O)N(C)CC(=O)Nc3ccc(N4CCOCC4)cc3)cc2C1 (centres undefined) the results were aSyn yeast inh 6.0%, Abeta yeast res inactive, FUS suppressor inactive and TDP43 rescue 8.91µM*.
For CCOC(=O)[C@]12CCCCC/C=C\1N(CCc1ccc(Cl)cc1)C(=O)[C@H]2CC(=O)N1CCCC1 the results were FUS suppressor inactive.
